Source: PubChem BioAssay
Most compounds without a hit are left out; they make up all but 9.3% or so of the library.
ELG1 genotoxic: induces genotoxicity in HEK293T cells with luciferase-tagged ELG1. HEK293T ELG1-luciferase reporter, luminescence, 16 h. Potency, µM (highest dose often 46 µM), inactives show top-dose activity change, positive = activation, hits mostly activators. hit rate 1.3% among 330,000; also: % of control where 0% means no effect; nearly all actives have a fitted effect of over 60% in size
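HEK293T cells expressing luciferase-tagged ELG1 were exposed to compound or DMSO vehicle for 16 hr at 37 °C and 5% CO2. Luciferase activity was then measured with ONE-Glo after 30 min at room temperature.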
ELG1 repair inh: inhibitors of ELG1-dependent DNA repair in HEK293T cells; AID 504467; Potency, µM (titrated, usually from 46.1 µM), inactives show top-dose activity change, negative = inhibition, most hits filed as inhibitors; hit rate 2.3% among 330,000; HEK293T ELG1-luciferase reporter, luminescence, 16 h; DNA damage induced by 5-fluorouridine; also: % is scaled to controls: 0 for no effect and ±100 for the full control effect; nearly all actives have a fitted effect of over 55% in size
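5-Fluorouridine DNA damage + compound/DMSO, 2,000 cells/well, 16 h, 37 °C/5% CO2. ONE-Glo, 30 min RT, luminescence. Readout = decrease in reporter signal.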
Rab9 promoter act: activators of Rab9 promoter; Huh7 Rab9 promoter-luciferase reporter, luminescence, 24 h; Potency, µM (doses to about 9.22 µM), for the others: at the highest dose activation, negative = inhibition, usual class: activators; hit rate 2.8% among 320,000; also: % of control where 0% means no effect; nearly all actives have a fitted effect of over 60% in size
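Huh7 cells stably carrying a Rab9 promoter-luciferase reporter, 1500 cells per well in OP-MEM I with 10% FBS, treated with compound 24 hours at 37C. Luciferase activity read by luminescence after 10 minutes with Amplite reagent.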
FLuc counter: inhibits or activates purified firefly luciferase, miR-21 counter-screen. purified FLuc, Km substrates, luminescence inhibition. P08659. Potency, µM (top dose mostly 57.5 µM), for the others: top-dose activity change, negative = inhibition, actives largely listed as inhibitors. hit rate 6.9% among 360,000;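 also: plate controls were vehicle for no effect and reference inhibitor for full effect; nearly all actives have a fitted effect of over 55% in size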
Target sequence (P08659 whole entry, looked up): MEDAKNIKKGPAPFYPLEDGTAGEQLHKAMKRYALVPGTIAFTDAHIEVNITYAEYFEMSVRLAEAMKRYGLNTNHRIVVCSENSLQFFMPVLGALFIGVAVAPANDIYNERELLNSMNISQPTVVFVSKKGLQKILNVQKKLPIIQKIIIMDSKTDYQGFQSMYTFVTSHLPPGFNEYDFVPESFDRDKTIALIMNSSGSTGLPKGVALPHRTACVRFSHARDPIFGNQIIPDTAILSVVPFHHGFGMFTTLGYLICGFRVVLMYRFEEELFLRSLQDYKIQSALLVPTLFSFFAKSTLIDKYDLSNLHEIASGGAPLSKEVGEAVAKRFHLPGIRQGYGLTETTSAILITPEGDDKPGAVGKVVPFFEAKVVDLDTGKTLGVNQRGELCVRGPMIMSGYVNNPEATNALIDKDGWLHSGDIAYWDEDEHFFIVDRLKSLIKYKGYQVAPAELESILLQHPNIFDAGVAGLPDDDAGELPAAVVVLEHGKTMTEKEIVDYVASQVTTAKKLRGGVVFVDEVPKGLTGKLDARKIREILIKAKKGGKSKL
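Purified P. pyralis luciferase, 10 nM final, with Km-level 10 uM D-luciferin and 10 uM ATP in 50 mM Tris acetate pH 7.5, 10 mM Mg acetate, 0.01% Tween-20, 0.05% BSA; 6-point qHTS titration about 60 µM downward; luminescence read.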
NPC1 prom act: activators of NPC1 promoter. AID 485313. Potency, µM (series often up to 9.22 µM), inactives show at the top dose activation, most hits filed as activators. hit rate 2.4% among 320,000. Huh7 NPC1 promoter luciferase reporter, 24 h; also: % of control where 0% means no effect; nearly all actives have a fitted effect of over 60% in size
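Huh7 reporter cells (NPC1 promoter driving luciferase) are dosed with compound for 24 h at 37 °C, 5% CO2; luciferase detection reagent is then added and luminescence measured after 10 min at ambient temperature.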
SMN2 splice enh: enhancers of SMN2 splice variant expression; HEK293 SMN2-luciferase splicing reporter, luminescence, 30-36 h; Potency, µM (top dose mostly 46.1 µM), for inactives: top-dose activity change, positive = activation, hits mostly activators; hit rate 2.8% among 210,000; also: % of control where 0% means no effect; nearly all actives have a fitted effect of over 55% in size
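qHTS luciferase splicing reporter: luminescence rises when SMN2 exon 7 is included in transfected HEK293 cells. Compound exposure lasted 30-36 h at 37C, with 4.5 mM final sodium butyrate as control, followed by a ONE-Glo read.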
* hit, by the source's call; [ ] = another dose, or the depositor's remark. Calls follow the shape of the dose curve; as a rule, active = well fitted curve in the direction sought with a large enough effect; inconclusive = small, poorly fitted or top-dose-only effect, or another doubt; inactive = no such curve, though single readings can be large; an effect the other way counts as inactive or inconclusive. Potency is read from the fitted curve at half-maximal effect.

CC(=O)c1c(C)[nH]c(C(=O)N2CCN(c3ccc(F)cc3)CC2)c1C was read as ELG1 genotoxic -1.8%, ELG1 repair inh -8.2%, Rab9 promoter act 2.1%, FLuc counter -0.7%, NPC1 prom act 1.4% and SMN2 splice enh -24.2%.
c1ccc(CNc2ncnc3c2cnn3Cc2ccccc2)cc1 was read as ELG1 genotoxic 1.0%, ELG1 repair inh -27.9%, Rab9 promoter act -7.4%, FLuc counter 6.1%, NPC1 prom act -23.0% and SMN2 splice enh 11.2µM*.
`COCCn1c(C)cc(C(=O)COC(=O)c2ccc3c(c2)NC(=O)CS3)c1C` gave ELG1 genotoxic 1.2%, ELG1 repair inh inconclusive, Rab9 promoter act 0.7%, FLuc counter 13.5µM*, NPC1 prom act 0.1% and SMN2 splice enh 7.1%.
Screening O=C(Nc1ccc(Nc2ccccc2)cc1)c1ccc(Br)o1 returned ELG1 genotoxic 12.5%, ELG1 repair inh inconclusive, Rab9 promoter act inconclusive, FLuc counter 19µM*, NPC1 prom act 29.6% and SMN2 splice enh 7.5%.
Screening Cc1nn(-c2ccc(Br)cc2)c(=O)c2ccccc12 returned ELG1 genotoxic 22.5%, ELG1 repair inh inconclusive, Rab9 promoter act 2.82µM*, FLuc counter 8.49µM* and NPC1 prom act inconclusive.
Screening CCCCn1nc2cc(C(=O)NCCc3cccs3)ccc2c1OCC returned ELG1 genotoxic 4.5%, ELG1 repair inh 10.5%, Rab9 promoter act 21.5%, FLuc counter -14.9%, NPC1 prom act inconclusive and SMN2 splice enh 9.1%.
`O=C(O)C(Sc1ccc(Cl)cc1)Sc1ccc(Cl)cc1` gave SMN2 splice enh -8.8%[9.22 µM].
`CCOc1ccccc1NC(=O)Cn1c(=O)n(Cc2cccs2)c(=O)c2cccnc21` gave FLuc counter -10.9% and SMN2 splice enh 0.3%.
Screening Fc1ccc(Nc2ccnc(C(F)(F)F)c2)cc1 returned ELG1 genotoxic 0.5%, ELG1 repair inh inconclusive, Rab9 promoter act -6.2%, FLuc counter -1.8% and NPC1 prom act -2.9%.
For Cc1nn(-c2ccccc2)c(N)c1-c1ccccc1 the results were ELG1 genotoxic 15.1%, ELG1 repair inh inconclusive, Rab9 promoter act 3.16µM*, FLuc counter 13.5µM*, NPC1 prom act inconclusive and SMN2 splice enh 12.6µM*.
For CCOC(=O)c1c(C)oc2nc(C)nc(NCc3cccc(Cl)c3)c12 the results were FLuc counter 6.1%.
Screening Cc1ccc(/C(N)=N/OC(=O)c2cccs2)cc1 returned ELG1 genotoxic 14.6µM*, ELG1 repair inh inconclusive, Rab9 promoter act 4.47µM*, FLuc counter 1.9µM*, NPC1 prom act inconclusive and SMN2 splice enh 26.3%[1.84 µM].
Cc1[nH]c2ccccc2c1SCc1nnc(SCc2ccc(Cl)cc2)n1C was read as ELG1 genotoxic -17.0%, ELG1 repair inh 16.4µM*, Rab9 promoter act -3.6%, FLuc counter 1.3% and NPC1 prom act 2.2%.
CC(C)c1ccc(Nc2c(-c3ccco3)nc3ccccn23)cc1 was read as FLuc counter 23.9µM* and SMN2 splice enh inconclusive.
`O=C(O)c1ccccc1NC(=S)NC(=O)c1sc2ccccc2c1Cl` gave ELG1 genotoxic 4.2%, ELG1 repair inh inconclusive, Rab9 promoter act 24.8%, FLuc counter 23.9µM*, NPC1 prom act 14.8% and SMN2 splice enh 25.9%.
For CC1CN(c2ncnc3c2cnn3-c2ccc(Cl)cc2)CC(C)O1 (configuration not stated) the results were ELG1 genotoxic 2.06µM*, ELG1 repair inh inconclusive, Rab9 promoter act 1µM*, FLuc counter 3.01µM*, NPC1 prom act 1.12µM* and SMN2 splice enh inconclusive.
